The whole screen tested about 16,000 compounds, of which about 4,000 (25%) were called active. About 26% were inconclusive and are not listed. These entries were drawn from the full list. A number with no mark means an inactive call. The call rests on the fitted dose curve; in most records, active means well fitted curve in the direction sought with a large enough effect; inconclusive means small, poorly fitted or top-dose-only effect, or effect the other way; inactive means no such curve, though single readings can be large or run the other way.
target: Cytochrome P450 2C9 (Homo sapiens) (UniProt P11712); test: Cytochrome panel assay with activity outcomes; conditions: recombinant CYP, pro-luciferin dealkylation, luminescence, p450-cyp2c9; series mostly up to 57.1 µM; activity, negative = inhibition: at the top concentration
On the % scale 0 is the no-effect control and ±100 the full control effect.

Sequence of Cytochrome P450 2C9 (Homo sapiens) (P11712 whole entry, looked up): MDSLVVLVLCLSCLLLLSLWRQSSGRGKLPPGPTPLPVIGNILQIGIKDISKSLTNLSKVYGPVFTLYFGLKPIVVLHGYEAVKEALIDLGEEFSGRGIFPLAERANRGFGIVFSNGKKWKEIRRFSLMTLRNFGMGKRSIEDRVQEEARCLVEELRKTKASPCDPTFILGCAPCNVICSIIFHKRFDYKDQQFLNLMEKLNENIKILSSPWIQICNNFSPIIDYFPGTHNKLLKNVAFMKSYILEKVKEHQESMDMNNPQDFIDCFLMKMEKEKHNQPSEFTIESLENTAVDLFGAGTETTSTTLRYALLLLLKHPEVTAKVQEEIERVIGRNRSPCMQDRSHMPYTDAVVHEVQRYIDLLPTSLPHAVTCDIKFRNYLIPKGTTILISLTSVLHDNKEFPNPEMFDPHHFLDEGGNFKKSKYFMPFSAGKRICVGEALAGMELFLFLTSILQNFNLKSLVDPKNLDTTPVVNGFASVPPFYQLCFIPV

Compound | AC50 | activity, negative = inhibition
O=S(=O)(c1ccccc1)N1CCC2(CCCN(c3ncccn3)C2)CC1 | 1 µM (active) | 
O=c1c(-c2ccc(Cl)cc2)nc2cnc(N3CCOCC3)nc2n1CCc1ccccc1 |  | 9.02% (inactive)
Cc1ncc(CSC(=N)N)n1Cc1ccccc1 |  | -16.1% [at 11.4 µM]
CCOC(=O)C1(C(=O)O)NC(=O)CC1c1ccccc1 (stereo not given) |  | -28.6% (inactive)
O=C(Nc1cccc(F)c1)N1CCC2(CC1)CCN(C(=O)c1cnccn1)CC2 | inactive | 
Nc1cccc(OCc2nc(N)nc(N)c2-c2ccc(Cl)cc2)c1 |  | -4.32% [at 11.4 µM]
CN1CCN(c2ncc3nc(-c4ccccc4)c(=O)n(CCc4ccccc4)c3n2)CC1 | 3.16 µM (active) | 
CCOC(=O)[C@@]12C[C@@H]1/C(=N/O)c1ccccc1O2 |  | -1.19% (inactive)
CC(Sc1nnc(Cc2cccs2)n1C1CCCCC1)C(N)=O (stereo not given) |  | -26.6% (inactive)
O=C(NCc1ccccc1)c1ccc(S(=O)(=O)N2CCCc3ccccc32)cc1 | 3.16 µM (active) | 
C=CCc1cc(C=O)cc(OC)c1OCc1ccc(Cl)cc1 | 8.91 µM (active) | 
CO[C@@H]1/C=C\CC(=O)N[C@@H](C)C(=O)OC[C@H](NS(=O)(=O)c2ccc(C)cc2)[C@H](C)/C=C\CC(=O)OC[C@H]1C |  | 14.6% [at 11.4 µM]
O=c1c(-c2ccccc2)nc2cnc(Oc3cccc(Cl)c3)nc2n1C1CC1 | 0.251 µM (active) | 
CN(CC[C@@H](Oc1ccc(-c2ccccc2)cc1)c1ccc(F)cc1)CC(=O)O | 2.51 µM (active) | 
O=[N+]([O-])c1ccc(C2CCCC/C2=N\OCc2cccc(F)c2)c([N+](=O)[O-])c1 (stereo not given) | 7.94 µM (active) | 
CC1(C)Cc2c(sc3nc(-c4ccccc4)n(N)c(=O)c23)CO1 | 12.6 µM (active) | 
Cc1sc(NC(=O)C2CCCCC2C(=O)O)c(C(N)=O)c1C (stereo not given) |  | -26.8% (inactive)
CS(=O)(=O)N1CCC2(CCN(Cc3nccs3)CC2)CC1 |  | -16.9% (inactive)
c1cc(NNc2cccc(-c3nn[nH]n3)c2)cc(-c2nn[nH]n2)c1 |  | -4.17% [at 11.4 µM] (inactive)
O=C(Nc1ccc(-c2csc(-c3ccccc3)n2)cc1)c1ccccc1Cl |  | 5.47% (inactive)
Cc1cccc(C)c1OC1(c2ccccc2)OC(=O)c2ccccc21 (stereo not given) | 2.51 µM (active) | 
CCNC(=S)N1CC(C)OC(C)C1 (stereo not given) |  | -4.79% (inactive)
CCCCc1c(O)nc(SCCN(C)C)n(-c2ccccc2)c1=O |  | -4.69% (inactive)
CCCCCCC1CC(C)(/C(C)=N/NC(N)=O)OC1=O (stereo not given) | 22.4 µM (active) | 
CCOC(=O)CSC1=NC(=O)/C(=C\c2ccc(Cl)cc2)S1 | 1.26 µM (active) | 

Compound | AC50 | activity, negative = inhibition
Cc1ccc(-c2nnc(N(C)C(=O)c3cccnc3)s2)cc1 | 1.41 µM (active) | 
O=C(Cc1cccc2ccccc12)N/N=C/c1ccc(Sc2nc3ccccc3s2)o1 | 0.282 µM (active) | 
O=C(c1ccco1)N1CCC[C@@]2(CCN(Cc3nccs3)C2)C1 |  | -3.46% (inactive)
CCOC(=O)c1cccc(C(=O)OCC)n1 |  | -2.66% (inactive)
Cc1nnc(-c2cnn(-c3ccccc3)c2N)n1Cc1ccc(F)cc1 | 15.8 µM (active) | 
Fc1ccc2nc(Nc3nc4c(s3)CCCC4)sc2c1 | 14.1 µM (active) | 
S=C(NCc1ccccn1)Nc1cccc(Cl)c1 |  | 4.91% (inactive)
COc1ccc(-n2c(=O)c(C)nc3cnc(N4CCNCC4)nc32)cc1 |  | 9.08% (inactive)
N#Cc1cccc(NC(=O)N2CC[C@@]3(CCCN(C(=O)c4ccncc4)C3)C2)c1 |  | 11.3% (inactive)
OC1(c2ccc(OC(F)F)cc2)CSC(=Nc2cccnc2)N1C1CC1 (stereo not given) | 5.01 µM (active) | 
CC(C)(C)NS(=O)(=O)c1ccc(NC(=O)NC2CCCCC2)cc1 | 20 µM (active) | 
O=C(O)CN(CCN(CC(=O)O)CC(=O)O)CC(=O)O.[Cu] |  | 4.98% [at 11.4 µM]
COc1cccc(C=NC=Nc2cccc(OC)c2)c1 |  | 22.6% (inactive)
CCN(CC)c1ccc(NC(=O)CN2CCN(c3ccccc3F)CC2)cc1 | 11.2 µM (active) | 
CC(C)C(=O)N[C@H]1CCCN1C(=O)/C=C\c1ccccc1 |  | -2.39% [at 11.4 µM]
Cc1ccc(NC(=O)C(=O)NCc2ccc(/C=C(/C#N)C(=O)NCc3cccnc3)o2)cc1 | 0.631 µM (active) | 
O=C(O)CNC(=O)[C@@H](CS)Cc1ccccc1 |  | 11.8% [at 25.6 µM] (inactive)
O=C(N/N=C1/C[C@@H](O)[C@@H](O)[C@@H]2[C@@H]3C(=O)N(Cc4ccccc4)C(=O)[C@H]3CC[C@@H]12)OCc1ccccc1 |  | 9.14% [at 11.4 µM]
NCC[C@H](N)C(=O)O |  | 0.553% [at 11.4 µM]
C=CCn1c(SCc2ccc3c(c2)OCO3)nc2scc(-c3ccco3)c2c1=O | inactive | 
COc1ccc(-c2nc3cnc(OC)nc3n(C)c2=O)cc1 |  | 0.455% (inactive)
COc1ccc(C(OCCN2CCC[C@@H](C(=O)O)C2)(c2ccc(OC)cc2)c2ccc(OC)cc2)cc1 |  | 14.7% (inactive)
O=C(NCCC1=CCCCC1)C1CCCN(c2nc3ccccc3o2)C1 (stereo not given) | 3.55 µM (active) | 
N#Cc1ccc(-c2ccccc2)nc1SCC(=O)c1cccc(Cl)c1 | 2 µM (active) | 
Cn1cccc1C(=O)N1CCC2(CCN(Cc3ccncc3)CC2)CC1 | 10 µM (active) | 
